# Paper PMC7862700, “An all-to-all approach to the identification of sequence-specific readers for epigenetic DNA modifications on cytosine”
# Assays:
# Assay in all cases: DAPPL (digital affinity profiling via proximity ligation, sequencing); 10 mM Tris-HCl pH 7.5, 50 mM NaCl, 1 mM DTT, 4% glycerol, room temperature, 30 min; GST-TFs on glutathione beads, 16-mer random dsDNA library, 0.1% formaldehyde crosslink after washing; high values mean tight binding
# FEV = biological target: T1, FEV (Homo sapiens, UniProt Q99581 1-238); details: protein: recombinant; tags: N-terminal GST; dsDNA, one strand shown
# T1 sequence: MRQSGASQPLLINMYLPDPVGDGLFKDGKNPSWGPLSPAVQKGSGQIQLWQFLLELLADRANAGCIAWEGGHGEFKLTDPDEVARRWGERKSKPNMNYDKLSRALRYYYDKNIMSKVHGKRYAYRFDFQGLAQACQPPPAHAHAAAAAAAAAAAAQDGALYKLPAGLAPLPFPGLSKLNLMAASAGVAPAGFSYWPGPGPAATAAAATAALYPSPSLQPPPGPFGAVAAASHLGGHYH
# Method in brief: (§1)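 Human transcription factors were made in yeast as GST fusions, captured on glutathione beads and barcoded with DNA. With a tag-only sample included, the pool was incubated with 200 nmole of a random double-stranded 16-mer DNA library in Tris/NaCl/DTT/glycerol buffer at room temperature for 30 min, then crosslinked with 0.1% formaldehyde after washing, ligated by proximity, amplified and sequenced. For binding signal, each hexamer's read frequency for a factor is divided by its frequency for the tag-only sample.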
# ETV5 = ETV5 (Homo sapiens, UniProt P41161 1-510); details: protein: recombinant; tags: N-terminal GST; dsDNA, one strand shown
# Method in brief: as §1
# HSF1 = HSF1 (Homo sapiens, UniProt Q00613 1-529); details: protein: recombinant; tags: N-terminal GST; chain copies: 3; dsDNA, one strand shown
# Method in brief: as §1
# SPIC = biological target: T2, SPIC (Homo sapiens, UniProt Q8N5J4 1-248); details: protein: recombinant; tags: N-terminal GST; dsDNA, one strand shown
# T2 sequence: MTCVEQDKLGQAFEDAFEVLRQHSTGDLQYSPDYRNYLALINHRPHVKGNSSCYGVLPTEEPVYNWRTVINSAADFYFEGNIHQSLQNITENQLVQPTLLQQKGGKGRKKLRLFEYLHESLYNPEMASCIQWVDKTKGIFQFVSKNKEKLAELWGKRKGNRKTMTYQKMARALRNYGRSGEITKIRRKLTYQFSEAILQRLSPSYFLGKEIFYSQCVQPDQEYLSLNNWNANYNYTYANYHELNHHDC
# Method in brief: as §1
# ELF4 = ELF4 (Homo sapiens, UniProt Q99607 1-663); details: protein: recombinant; tags: N-terminal GST; dsDNA, one strand shown
# Method in brief: as §1
# ELK4 = biological target: T3, ELK4 (Homo sapiens, UniProt P28324-2 1-405); details: protein: recombinant; tags: N-terminal GST; dsDNA, one strand shown
# T3 sequence: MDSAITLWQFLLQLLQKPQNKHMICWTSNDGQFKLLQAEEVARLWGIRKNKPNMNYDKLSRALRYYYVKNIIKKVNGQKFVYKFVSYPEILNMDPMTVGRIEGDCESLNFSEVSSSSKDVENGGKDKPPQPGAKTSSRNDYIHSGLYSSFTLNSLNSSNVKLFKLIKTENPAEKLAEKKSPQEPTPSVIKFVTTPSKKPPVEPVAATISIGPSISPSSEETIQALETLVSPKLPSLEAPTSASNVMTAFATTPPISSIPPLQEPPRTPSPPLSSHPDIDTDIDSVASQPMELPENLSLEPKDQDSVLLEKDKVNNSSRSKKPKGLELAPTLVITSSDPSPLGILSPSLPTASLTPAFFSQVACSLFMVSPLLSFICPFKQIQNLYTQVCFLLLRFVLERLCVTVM
# Method in brief: as §1
# ETV2 = biological target: T4, ETV2 (Homo sapiens, UniProt O00321 1-342); details: protein: recombinant; tags: N-terminal GST; dsDNA, one strand shown
# T4 sequence: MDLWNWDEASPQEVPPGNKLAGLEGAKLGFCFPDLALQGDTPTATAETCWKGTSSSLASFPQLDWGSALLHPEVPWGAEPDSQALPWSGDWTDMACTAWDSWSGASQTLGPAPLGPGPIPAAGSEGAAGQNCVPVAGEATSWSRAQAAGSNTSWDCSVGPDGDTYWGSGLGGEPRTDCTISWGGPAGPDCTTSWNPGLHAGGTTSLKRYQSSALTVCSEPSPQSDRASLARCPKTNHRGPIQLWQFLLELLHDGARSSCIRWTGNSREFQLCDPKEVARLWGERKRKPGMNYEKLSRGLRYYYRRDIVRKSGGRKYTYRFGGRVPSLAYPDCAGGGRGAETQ
# Method in brief: as §1
# ELF3 = biological target: T5, ELF3 (Homo sapiens, UniProt P78545 1-371); details: protein: recombinant; tags: N-terminal GST; dsDNA, one strand shown
# T5 sequence: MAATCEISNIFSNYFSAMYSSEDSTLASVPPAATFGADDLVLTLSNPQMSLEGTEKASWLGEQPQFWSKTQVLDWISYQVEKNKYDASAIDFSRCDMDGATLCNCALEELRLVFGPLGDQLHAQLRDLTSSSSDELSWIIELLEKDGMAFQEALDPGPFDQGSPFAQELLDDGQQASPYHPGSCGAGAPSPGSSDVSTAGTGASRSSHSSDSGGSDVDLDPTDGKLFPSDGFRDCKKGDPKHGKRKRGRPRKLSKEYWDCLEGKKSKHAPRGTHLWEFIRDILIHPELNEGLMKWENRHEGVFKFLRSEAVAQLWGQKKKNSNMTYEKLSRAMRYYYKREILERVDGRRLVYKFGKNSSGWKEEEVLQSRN
# Method in brief: as §1
# CRX = CRX (Homo sapiens, UniProt O43186 1-299); details: protein: recombinant; tags: N-terminal GST; dsDNA, one strand shown
# Method in brief: as §1
# ETV1 = ETV1 (Homo sapiens, UniProt P50549 1-477); details: protein: recombinant; tags: N-terminal GST; dsDNA, one strand shown
# Method in brief: as §1
# ERF = biological target: T6, ERF (Homo sapiens, UniProt P50548 1-548); details: protein: recombinant; tags: N-terminal GST; dsDNA, one strand shown
# T6 sequence: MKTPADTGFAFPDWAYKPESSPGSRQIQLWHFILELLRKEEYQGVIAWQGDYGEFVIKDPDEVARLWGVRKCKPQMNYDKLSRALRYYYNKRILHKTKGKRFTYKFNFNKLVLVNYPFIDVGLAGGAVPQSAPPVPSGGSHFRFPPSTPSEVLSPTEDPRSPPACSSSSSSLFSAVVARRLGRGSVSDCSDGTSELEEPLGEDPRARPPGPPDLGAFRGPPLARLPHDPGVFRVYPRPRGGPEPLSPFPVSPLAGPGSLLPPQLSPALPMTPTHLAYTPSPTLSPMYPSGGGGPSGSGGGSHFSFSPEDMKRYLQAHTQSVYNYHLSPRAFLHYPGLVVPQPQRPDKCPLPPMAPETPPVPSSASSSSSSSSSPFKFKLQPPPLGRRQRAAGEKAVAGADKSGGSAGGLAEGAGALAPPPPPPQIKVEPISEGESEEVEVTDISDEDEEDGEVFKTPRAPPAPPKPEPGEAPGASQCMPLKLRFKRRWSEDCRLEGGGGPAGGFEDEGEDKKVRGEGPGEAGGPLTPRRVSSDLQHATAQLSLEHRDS
# Method in brief: as §1
# ETV3L = biological target: T7, ETV3L (Homo sapiens, UniProt Q6ZN32 1-361); details: protein: recombinant; tags: N-terminal GST; dsDNA, one strand shown
# T7 sequence: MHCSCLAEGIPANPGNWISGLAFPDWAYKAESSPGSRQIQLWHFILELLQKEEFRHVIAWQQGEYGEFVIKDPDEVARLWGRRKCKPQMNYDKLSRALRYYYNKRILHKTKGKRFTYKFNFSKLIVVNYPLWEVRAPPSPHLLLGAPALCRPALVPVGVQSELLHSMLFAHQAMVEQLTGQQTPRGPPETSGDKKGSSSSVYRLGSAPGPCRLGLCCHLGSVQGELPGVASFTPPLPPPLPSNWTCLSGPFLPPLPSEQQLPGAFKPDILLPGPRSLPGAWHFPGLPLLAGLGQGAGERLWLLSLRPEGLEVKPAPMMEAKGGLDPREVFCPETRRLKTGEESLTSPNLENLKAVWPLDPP
# Method in brief: as §1
# ETS2 = biological target: T8, ETS2 (Homo sapiens, UniProt P15036 1-469); details: protein: recombinant; tags: N-terminal GST; dsDNA, one strand shown
# T8 sequence: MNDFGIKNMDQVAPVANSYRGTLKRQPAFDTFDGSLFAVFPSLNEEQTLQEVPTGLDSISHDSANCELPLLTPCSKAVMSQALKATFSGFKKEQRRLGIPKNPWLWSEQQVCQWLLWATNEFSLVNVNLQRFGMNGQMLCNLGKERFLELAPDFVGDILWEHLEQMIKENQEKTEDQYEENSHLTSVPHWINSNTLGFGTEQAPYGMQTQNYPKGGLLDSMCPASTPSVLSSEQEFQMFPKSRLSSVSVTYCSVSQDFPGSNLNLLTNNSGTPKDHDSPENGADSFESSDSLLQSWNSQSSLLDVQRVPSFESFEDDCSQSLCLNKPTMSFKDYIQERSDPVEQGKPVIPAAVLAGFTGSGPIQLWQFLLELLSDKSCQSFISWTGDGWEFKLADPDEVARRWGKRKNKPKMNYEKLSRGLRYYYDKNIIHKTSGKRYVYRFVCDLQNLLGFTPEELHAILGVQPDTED
# Method in brief: as §1
# SPDEF = biological target: T9, SPDEF (Homo sapiens, UniProt O95238 1-335); details: protein: recombinant; tags: N-terminal GST; dsDNA, one strand shown
# T9 sequence: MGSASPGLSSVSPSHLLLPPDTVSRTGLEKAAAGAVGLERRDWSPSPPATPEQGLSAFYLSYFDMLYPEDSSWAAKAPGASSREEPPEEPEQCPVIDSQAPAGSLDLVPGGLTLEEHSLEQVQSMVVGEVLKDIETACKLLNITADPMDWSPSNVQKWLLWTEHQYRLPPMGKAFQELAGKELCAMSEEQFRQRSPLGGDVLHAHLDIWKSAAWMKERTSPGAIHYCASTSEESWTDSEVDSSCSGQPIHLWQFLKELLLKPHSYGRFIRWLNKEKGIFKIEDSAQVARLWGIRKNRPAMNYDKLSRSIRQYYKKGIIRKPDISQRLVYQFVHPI
# Method in brief: as §1
# ETV7 = biological target: T10, ETV7 (Homo sapiens, UniProt Q9Y603 1-341); details: protein: recombinant; tags: N-terminal GST; dsDNA, one strand shown
# T10 sequence: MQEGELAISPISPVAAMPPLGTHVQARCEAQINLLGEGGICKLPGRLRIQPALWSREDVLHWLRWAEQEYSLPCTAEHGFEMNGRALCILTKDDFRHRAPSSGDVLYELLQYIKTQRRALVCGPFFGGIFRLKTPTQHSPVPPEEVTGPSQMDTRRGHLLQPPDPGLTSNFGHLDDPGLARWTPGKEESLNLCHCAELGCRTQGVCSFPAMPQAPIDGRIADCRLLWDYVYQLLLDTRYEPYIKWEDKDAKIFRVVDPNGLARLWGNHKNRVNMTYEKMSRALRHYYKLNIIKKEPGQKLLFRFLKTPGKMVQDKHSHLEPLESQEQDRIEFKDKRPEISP
# Method in brief: as §1
# ELF5 = biological target: T11, ELF5 (Homo sapiens, UniProt Q9UKW6-2 1-255); details: protein: recombinant; tags: N-terminal GST; dsDNA, one strand shown
# T11 sequence: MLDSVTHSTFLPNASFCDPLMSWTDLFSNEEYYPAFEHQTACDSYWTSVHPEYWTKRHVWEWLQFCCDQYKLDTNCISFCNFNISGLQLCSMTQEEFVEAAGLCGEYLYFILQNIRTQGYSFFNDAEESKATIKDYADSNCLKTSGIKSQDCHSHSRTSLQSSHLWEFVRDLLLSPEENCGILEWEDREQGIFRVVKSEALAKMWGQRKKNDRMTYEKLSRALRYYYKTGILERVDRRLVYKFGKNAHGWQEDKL
# Method in brief: as §1
# ETV3 = biological target: T12, ETV3 (Homo sapiens, UniProt P41162-2 1-143); details: protein: recombinant; tags: N-terminal GST; dsDNA, one strand shown
# T12 sequence: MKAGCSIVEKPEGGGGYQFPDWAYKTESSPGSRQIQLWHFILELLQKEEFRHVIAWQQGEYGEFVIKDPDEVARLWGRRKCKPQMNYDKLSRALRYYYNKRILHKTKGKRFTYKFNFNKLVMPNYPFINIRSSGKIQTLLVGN
# Method in brief: as §1
# ETV6 = ETV6 (Homo sapiens, UniProt P41212 1-452); details: protein: recombinant; tags: N-terminal GST; dsDNA, one strand shown
# Method in brief: as §1
# ELF4, sequence (Q99607 whole entry): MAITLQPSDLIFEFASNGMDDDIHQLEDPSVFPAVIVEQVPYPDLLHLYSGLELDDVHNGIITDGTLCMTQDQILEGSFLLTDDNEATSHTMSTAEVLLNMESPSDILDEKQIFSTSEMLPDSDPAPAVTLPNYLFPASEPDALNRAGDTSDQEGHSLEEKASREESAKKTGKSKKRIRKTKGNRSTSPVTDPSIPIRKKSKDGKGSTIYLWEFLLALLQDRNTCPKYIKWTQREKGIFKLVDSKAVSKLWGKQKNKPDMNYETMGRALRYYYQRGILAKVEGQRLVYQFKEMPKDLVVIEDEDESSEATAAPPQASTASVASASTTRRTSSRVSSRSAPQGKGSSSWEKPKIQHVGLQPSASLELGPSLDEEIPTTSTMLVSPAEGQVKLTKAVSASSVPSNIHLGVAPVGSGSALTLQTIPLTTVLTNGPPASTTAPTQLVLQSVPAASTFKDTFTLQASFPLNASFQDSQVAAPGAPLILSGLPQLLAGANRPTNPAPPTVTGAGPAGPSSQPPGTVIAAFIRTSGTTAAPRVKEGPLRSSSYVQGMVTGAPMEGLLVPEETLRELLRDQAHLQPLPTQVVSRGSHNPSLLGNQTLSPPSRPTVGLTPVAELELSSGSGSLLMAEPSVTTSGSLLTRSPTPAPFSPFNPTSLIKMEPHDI
# CRX, sequence (O43186 whole entry): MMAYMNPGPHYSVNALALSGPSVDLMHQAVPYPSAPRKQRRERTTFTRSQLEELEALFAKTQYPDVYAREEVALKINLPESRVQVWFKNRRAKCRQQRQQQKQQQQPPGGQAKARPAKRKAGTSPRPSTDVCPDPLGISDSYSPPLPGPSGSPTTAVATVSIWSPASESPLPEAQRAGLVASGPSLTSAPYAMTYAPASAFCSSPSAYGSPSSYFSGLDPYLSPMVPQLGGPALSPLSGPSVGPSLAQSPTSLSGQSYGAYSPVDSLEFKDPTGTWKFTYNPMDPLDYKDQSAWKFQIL
# ETV5, sequence (P41161 whole entry): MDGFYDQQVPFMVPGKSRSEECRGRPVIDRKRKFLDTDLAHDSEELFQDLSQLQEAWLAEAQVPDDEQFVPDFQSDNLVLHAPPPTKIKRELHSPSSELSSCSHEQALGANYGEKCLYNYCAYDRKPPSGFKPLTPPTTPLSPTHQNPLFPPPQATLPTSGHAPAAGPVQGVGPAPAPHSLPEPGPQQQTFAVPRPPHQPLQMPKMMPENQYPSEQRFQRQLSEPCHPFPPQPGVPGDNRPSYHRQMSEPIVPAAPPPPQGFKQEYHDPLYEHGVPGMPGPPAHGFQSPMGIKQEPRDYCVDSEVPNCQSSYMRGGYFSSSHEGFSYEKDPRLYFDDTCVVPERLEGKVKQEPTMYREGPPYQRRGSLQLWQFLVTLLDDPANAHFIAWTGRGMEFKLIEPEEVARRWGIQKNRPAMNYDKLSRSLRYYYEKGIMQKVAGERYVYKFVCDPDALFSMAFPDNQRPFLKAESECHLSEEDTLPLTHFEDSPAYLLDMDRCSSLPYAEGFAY
# ETV1, sequence (P50549 whole entry): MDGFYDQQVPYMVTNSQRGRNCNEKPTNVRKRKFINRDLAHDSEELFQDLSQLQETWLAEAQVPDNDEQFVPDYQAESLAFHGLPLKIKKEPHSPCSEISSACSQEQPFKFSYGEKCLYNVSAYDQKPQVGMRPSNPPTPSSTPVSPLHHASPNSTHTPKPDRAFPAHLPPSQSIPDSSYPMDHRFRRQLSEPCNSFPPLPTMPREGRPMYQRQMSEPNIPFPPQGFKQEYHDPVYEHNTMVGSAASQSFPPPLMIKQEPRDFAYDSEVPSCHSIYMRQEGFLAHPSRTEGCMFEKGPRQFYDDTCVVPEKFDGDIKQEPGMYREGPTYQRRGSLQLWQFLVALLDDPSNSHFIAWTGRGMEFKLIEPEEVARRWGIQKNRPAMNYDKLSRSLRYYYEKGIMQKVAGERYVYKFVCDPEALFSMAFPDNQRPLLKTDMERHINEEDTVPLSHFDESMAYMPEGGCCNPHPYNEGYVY
# HSF1, sequence (Q00613 whole entry): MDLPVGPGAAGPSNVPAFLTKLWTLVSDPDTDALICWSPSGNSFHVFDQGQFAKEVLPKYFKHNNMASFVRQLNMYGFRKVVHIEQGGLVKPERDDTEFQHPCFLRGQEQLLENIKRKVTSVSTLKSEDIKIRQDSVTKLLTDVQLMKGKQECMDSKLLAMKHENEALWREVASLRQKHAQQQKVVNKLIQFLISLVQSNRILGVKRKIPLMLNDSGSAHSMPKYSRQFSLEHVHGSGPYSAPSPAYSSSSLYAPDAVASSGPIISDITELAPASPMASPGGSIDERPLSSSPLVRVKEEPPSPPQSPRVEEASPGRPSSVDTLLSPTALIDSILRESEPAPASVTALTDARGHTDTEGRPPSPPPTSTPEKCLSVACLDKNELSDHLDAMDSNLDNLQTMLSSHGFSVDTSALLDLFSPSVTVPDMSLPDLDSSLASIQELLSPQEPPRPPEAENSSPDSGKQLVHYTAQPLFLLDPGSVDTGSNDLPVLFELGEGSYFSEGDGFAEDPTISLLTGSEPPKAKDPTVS
# ETV6, sequence (P41212 whole entry): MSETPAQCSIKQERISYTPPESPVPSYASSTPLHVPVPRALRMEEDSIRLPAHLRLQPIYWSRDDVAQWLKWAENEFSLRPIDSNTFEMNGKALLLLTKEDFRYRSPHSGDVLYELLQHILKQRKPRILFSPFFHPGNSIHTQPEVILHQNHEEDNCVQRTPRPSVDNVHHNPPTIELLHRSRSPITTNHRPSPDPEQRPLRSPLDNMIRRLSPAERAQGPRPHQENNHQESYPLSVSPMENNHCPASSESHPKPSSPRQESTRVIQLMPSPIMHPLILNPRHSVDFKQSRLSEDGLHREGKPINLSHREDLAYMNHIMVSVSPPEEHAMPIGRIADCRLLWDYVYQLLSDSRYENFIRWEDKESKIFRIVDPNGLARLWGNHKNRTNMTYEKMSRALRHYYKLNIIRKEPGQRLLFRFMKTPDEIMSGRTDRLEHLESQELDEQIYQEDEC
sequence,measurement,setting,value
GCTTCA,binding signal,FEV,"1.27 fold enrichment (6-mer frequency, TF over GST control)"
same,binding signal,ETV5,"1.24 fold enrichment (6-mer frequency, TF over GST control)"
same,binding signal,HSF1,"1.23 fold enrichment (6-mer frequency, TF over GST control)"
same,binding signal,SPIC,"1.3 fold enrichment (6-mer frequency, TF over GST control)"
same,binding signal,ELF4,"1.29 fold enrichment (6-mer frequency, TF over GST control)"
same,binding signal,ELK4,"1.36 fold enrichment (6-mer frequency, TF over GST control)"
same,binding signal,ETV2,"1.29 fold enrichment (6-mer frequency, TF over GST control)"
same,binding signal,ELF3,"1.31 fold enrichment (6-mer frequency, TF over GST control)"
same,binding signal,CRX,"1.1 fold enrichment (6-mer frequency, TF over GST control)"
same,binding signal,ETV1,"1.23 fold enrichment (6-mer frequency, TF over GST control)"
same,binding signal,ERF,"1.33 fold enrichment (6-mer frequency, TF over GST control)"
same,binding signal,ETV3L,"1.35 fold enrichment (6-mer frequency, TF over GST control)"
same,binding signal,ETS2,"1.27 fold enrichment (6-mer frequency, TF over GST control)"
same,binding signal,SPDEF,"1.31 fold enrichment (6-mer frequency, TF over GST control)"
same,binding signal,ETV7,"1.34 fold enrichment (6-mer frequency, TF over GST control)"
same,binding signal,ELF5,"1.28 fold enrichment (6-mer frequency, TF over GST control)"
same,binding signal,ETV3,"1.24 fold enrichment (6-mer frequency, TF over GST control)"
same,binding signal,ETV6,"1.33 fold enrichment (6-mer frequency, TF over GST control)"
